Shown are actives, neighbours in structure and some others; about 12% of the full set was active somewhere.
USP17 block = inhibitors of human USP17 deubiquitinase | Ubiquitin carboxyl-terminal hydrolase 17-like protein 5 (Homo sapiens), A8MUK1 | purified USP17, Ub-rhodamine cleavage fluorescence, 3 h | inhibition, % at 50 µM | 47,000 compounds, 6.5% hits | AID 1645855, 2021
USP8 inh = inhibitors of human USP8 deubiquitinase; Ubiquitin carboxyl-terminal hydrolase 8 (Homo sapiens), P40818; AID 1645853, 2021; 47,000 compounds, 4.2% hits; inhibition, % at 20 µM; purified USP8, Ub-rhodamine cleavage fluorescence, 30 min
Target sequence (P40818 whole entry, looked up): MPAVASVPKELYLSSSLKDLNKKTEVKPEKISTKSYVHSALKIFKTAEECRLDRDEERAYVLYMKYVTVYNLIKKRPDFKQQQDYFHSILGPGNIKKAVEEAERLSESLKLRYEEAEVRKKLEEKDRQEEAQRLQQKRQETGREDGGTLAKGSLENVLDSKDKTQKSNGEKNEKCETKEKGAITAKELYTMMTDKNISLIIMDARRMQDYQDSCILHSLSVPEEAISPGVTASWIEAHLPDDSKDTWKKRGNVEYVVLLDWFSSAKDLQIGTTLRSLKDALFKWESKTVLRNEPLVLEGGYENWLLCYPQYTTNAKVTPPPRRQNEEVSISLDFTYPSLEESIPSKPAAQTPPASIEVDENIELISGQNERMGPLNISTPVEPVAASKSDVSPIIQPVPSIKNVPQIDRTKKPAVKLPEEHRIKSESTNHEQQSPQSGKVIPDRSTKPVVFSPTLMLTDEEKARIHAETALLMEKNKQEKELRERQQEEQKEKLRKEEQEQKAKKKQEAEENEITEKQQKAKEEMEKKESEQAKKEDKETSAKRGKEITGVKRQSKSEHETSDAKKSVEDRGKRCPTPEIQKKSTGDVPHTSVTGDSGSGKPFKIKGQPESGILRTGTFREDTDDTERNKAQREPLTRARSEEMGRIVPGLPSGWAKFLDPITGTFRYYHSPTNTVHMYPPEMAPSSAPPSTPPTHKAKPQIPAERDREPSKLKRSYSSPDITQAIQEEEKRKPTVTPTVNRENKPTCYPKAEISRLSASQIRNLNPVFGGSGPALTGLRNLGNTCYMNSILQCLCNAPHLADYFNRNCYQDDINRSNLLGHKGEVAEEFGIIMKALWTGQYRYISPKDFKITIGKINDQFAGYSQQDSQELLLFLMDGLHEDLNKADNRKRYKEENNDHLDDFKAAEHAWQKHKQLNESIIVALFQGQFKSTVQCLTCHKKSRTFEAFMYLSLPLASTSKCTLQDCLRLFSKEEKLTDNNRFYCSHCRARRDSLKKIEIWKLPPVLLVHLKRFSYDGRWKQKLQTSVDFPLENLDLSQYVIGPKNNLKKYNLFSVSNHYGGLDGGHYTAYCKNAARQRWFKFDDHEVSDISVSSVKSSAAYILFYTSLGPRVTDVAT
USP30 block = inhibitors of human USP30 deubiquitinase; purified USP30, Ub-rhodamine cleavage fluorescence; 47,000 compounds, 5.3% hits; inhibition, % at 25 µM; AID 1645860, 2021
Starred values were filed as active, the others as inactive; i = inactive; / = not tested or not shown. Cut-off read from the data, not from the text of the source: active = inhibition above about 30%; inactive = the rest.

SMILES	USP17 block	USP8 inh	USP30 block
Cc1c(C#N)c2ccccc2n1CC(=O)NCc1ccc2c(c1)OCO2	40*	60*	22
CCc1noc(-c2ccc(-n3ncc(C(=O)N4CCN(C)CC4)c3C)nc2)n1	0	-1	7
Cc1cc(C)cc(-n2c(-c3ccccc3)cn3c4c(=O)n(C)c(=O)n(C)c4nc23)c1	0	2	7
O=C(c1cccc(F)c1)N1CCC(Nc2cccnc2)C1 (stereo unspecified)	-90	25	i
Cc1ccc(C2=Nc3ccccc3N(CC(=O)Nc3cccc(C)c3C)C(=O)C2)cc1C	36*	43*	34*
CCNc1nc(N2CCCCCC2)nc(-n2cnc(SC)n2)n1	11	5	30*
Cc1ccc(S(=O)(=O)N2CCOC23CCN(C(=O)c2ccccc2)CC3)cc1	9	11	33*
O=C(CN1C(=O)c2ccccc2C1c1c[nH]c2ccccc12)NCc1ccc2c(c1)OCO2 (stereo unspecified)	0	15	-50
O=C(Nc1ccccc1C(F)(F)F)c1cccc(S(=O)(=O)Nc2cc(C(F)(F)F)ccc2Cl)c1	27	0	17
COc1ccccc1-c1noc2ncnc(NCCN3CCC(C)CC3)c12	-2	4	-13
COc1ccccc1NC(=O)c1noc(C)c1C	2	4	-5
Cc1ccc(C)c(S(=O)(=O)N2CCN(c3ccc4nnc(-c5ccco5)n4n3)CC2)c1	63*	76*	41*
CCC1OC(O)(C(C)C(O)C(C)C2OC(=O)/C(C)=C/C(C)=CC(C)C(O)C(C)C/C(C)=C/C=C/C2OC)CC(OC(=O)/C=C/C(=O)NC2=C(O)CCC2=O)C1C (stereo unspecified)	74*	17	12
COC(=O)c1ccc(NC(=O)CSc2nc3c(cc2C#N)CC(C(C)(C)C)CC3)cc1 (stereo unspecified)	9	-19	15
Cc1cccc(NC(=O)CSc2ccc(-c3nc(C)no3)cn2)c1	-14	-9	-81
CCOc1ccc(C(=O)Nc2cccc(-c3nc4ccccc4o3)c2)cc1Br	-145	-34	i
CCOC(=O)N1CCN(c2cc(C(C)C)nc3nc(-c4cccnc4)nn23)CC1	25	1	33*
O=C(CNC(=O)c1cccc(F)c1)Nc1nc2ccccc2[nH]1	64*	3	39*
CCN(CC)S(=O)(=O)c1ccc(OC)c(Nc2nc(-c3ccccc3)nc3ccccc23)c1	39*	15	-3
Cc1ccc(C)c(N(CC(=O)NCCN2CCOCC2)S(=O)(=O)c2ccccc2)c1	7	9	19
CCCCCCCCCC(CCCCCCCCCC(=O)O)O[C@H]1O[C@@H](COC(C)=O)[C@H](O)[C@@H](OC(=O)CC(=O)O)[C@H]1O (stereo partly specified)	33*	7	47*
COc1ccc(-n2c(SCC(=O)c3ccccc3)nnc2-c2cccnc2)cc1	-1	4	-42
COC(=O)c1ccccc1NC(=O)CN1C(=O)CCc2ccccc21	-16	-19	-43
COCCn1cnc2c(-c3ccccc3)cn(CC(=O)NC3CCCC3)c2c1=O	9	3	16
Cc1ccc(-n2c(C)cc(/C=C3\C(=N)N4N=C(COc5ccccc5)SC4=NC3=O)c2C)cc1	-20	-22	/
SMILES	USP17 block	USP8 inh	USP30 block
CCOC(=O)c1cc2c(ccn2C)n1CC(=O)N1CC(C)CC(C)C1 (stereo unspecified)	-127	17	i
COc1cccc(C(CC(=O)Nc2ccc(Cl)cc2)n2cccc2)c1 (stereo unspecified)	3	-3	-23
O=C1CC(c2nc3ccccc3n2CCOc2ccccc2)CN1Cc1ccccc1 (stereo unspecified)	7	-2	22
CC(C)c1cc(Nc2ccc(O)cc2)n2nc(-c3cccnc3)nc2n1	19	17	18
CC1CCN(c2nc(C(C)NC(=O)c3ccn(C)n3)cc(=O)[nH]2)CC1 (stereo unspecified)	-4	-2	-2
COc1ccc2c(ccn2CC(=O)NC(C)CCc2ccccc2)c1 (stereo unspecified)	1	6	-16
COCc1cc(C)nc(SCC(=O)Nc2nnc(-c3ccccc3)s2)c1C#N	-21	0	-36
CC1CCCN(CCCNC(=O)c2ccc3c(c2)NC(=O)C2CCCN32)C1 (stereo unspecified)	-30	30	-168
CNc1nc(C2CCCN2C)nc2c1CCNC2 (stereo unspecified)	-6	25	-32
COc1ccccc1NC(=O)c1nnn(Cc2nc(-c3ccc(C)cc3)oc2C)c1N	4	15	-22
COc1ccc(CCN2Cc3cc4ccccc4nc3OC2=O)cc1	0	5	7
Cc1ccc(C(=O)c2cc3c(CO)cnc(C)c3oc2=O)cc1	2	-2	19
Cc1cnnn1-c1ccc(C(=O)Nc2cc(Cl)ccc2Cl)cc1	68*	0	24
COc1ccc(NC(=O)Cc2noc3ccc(C)cc23)cc1	15	15	21
CCOC(=O)c1cnc2nc(-c3ccc(OC)cc3)[nH]n2c1=O	17	11	9
O=c1c2[nH]c3ccccc3c2ncn1Cc1cccnc1	5	-5	-1
O=C(NCc1ccncc1)C1CCCN(c2ncnc3nc[nH]c23)C1 (stereo unspecified)	1	2	6
O=C(NCCn1cc(SCC(=O)N2CCOCC2)c2ccccc21)c1ccc(Cl)cc1Cl	-4	-217	4
O=C(Nc1ccccc1Sc1ncc(-c2ccc(Cl)cc2)cn1)c1ccco1	52*	21	24
CC(=O)c1cccc(NC(=O)C2CCCN(C(=O)c3ccccc3F)C2)c1 (stereo unspecified)	-13	-20	-42
Cc1ccccc1NS(=O)(=O)c1ccc(N2CCCCS2(=O)=O)cc1	2	1	2
COCCCn1c(-c2ccccc2)cn2c3c(=O)[nH]c(=O)n(C)c3nc12	5	-22	22
COc1cccc(C(=O)Nc2ccccc2C(=O)NCCc2ccccc2)c1	29	-2	49*
CC1Cc2ccccc2N1S(=O)(=O)c1cccc(C(=O)NCc2ccc(Cl)cc2Cl)c1 (stereo unspecified)	10	3	-112
CCOC(=O)C1=C(CNCc2ccc3c(c2)OCO3)NC(=O)NC1c1ccccc1 (stereo unspecified)	-4	2	-339
Cc1occc1C(=O)N1CC[C@@H]2CN(Cc3ccncc3)CCO[C@@H]2C1	-20	-12	/
O=C(CSc1cn(Cc2ccccc2Cl)c2ccccc12)N1CCOCC1	14	-35	37*
FCCCOc1ccc(-c2ccnc3cc(-c4sccc4-n4cccc4)nn23)cc1	/	-20	-148
Cc1ccc(Nc2nc(C(=O)NCc3ccccc3)cc3occc23)cc1	32*	17	-64
Cn1c(=O)cc(C(=O)Nc2ccc(OC(F)(F)F)cc2)[nH]c1=O	7	4	8

Screening data from PubChem BioAssay.
